Read-outs that look alike come from different tables or passages of the source.

Here are results for 16 compounds from PMC11062922 (Nature Chemical Biology, 2023).

Design in all cases: species or system human, MV4-11 + K-562 + COLO205 + SK-N-BE2 + OVCAR-8
For test [1], the system named is BUB1. Particulars: read-out: apparent Kd, n = 1.
Test [2] relates to EPHA2. Particulars: read-out: apparent Kd, n = 1.
For test [3], the system named is HCK. Particulars: read-out: apparent Kd, n = 1.
Test [4] deals with MARK2. Particulars: read-out: apparent Kd, n = 1.
Test [5] concerns PHKG2. Particulars: read-out: apparent Kd, n = 1.
The subject of test [6] is PRKAA2. Particulars: read-out: apparent Kd, n = 1.
Test [7] concerns PRKX. Particulars: read-out: apparent Kd, n = 1.
The subject of test [8] is SRC. Particulars: read-out: apparent Kd, n = 1.
Test [9] deals with YES1. To be noted: read-out: apparent Kd, n = 1.
In test [10] the test system is CSNK1E. Particulars: read-out: apparent Kd, n = 1.
The test system of test [11] is ADCK1. To be noted: read-out: apparent Kd, compound concentrations: 100 nM and 1000 nM (sheet 'Samples'), n = 1.
The subject of test [12] is CDK17. To be noted: read-out: apparent Kd; compound concentrations: 100 nM and 1000 nM (sheet 'Samples'), CATDS: 5.1710144175889199E-3; n = 1.
Test [13] has as its system CSNK1A1. To be noted: read-out: apparent Kd, n = 1.
The subject of test [14] is MAPK8. Particulars: read-out: apparent Kd, n = 1.
Test [15] relates to RIOK2. Particulars: read-out: apparent Kd, n = 1.
Test [16] concerns ROCK2. To be noted: read-out: apparent Kd, compound concentrations: 100 nM and 1000 nM (sheet 'Samples'), n = 1.
The subject of test [17] is STK16. Particulars: read-out: apparent Kd, n = 1.
Test [18] relates to STK3. To be noted: read-out: apparent Kd, n = 1.
Test [19] concerns MAPK10. Particulars: read-out: apparent Kd, n = 1.
Test [20] deals with TNIK. To be noted: read-out: apparent Kd; compound concentrations: 100 nM and 1000 nM (sheet 'Samples'), CATDS: 3.2855545776320001E-2; n = 1.
Where [21] appears, read: compound concentrations:100 nM and 1000 nM (sheet 'Samples').

For the compound `O=C1NC(=O)C(N2CCc3ccccc32)=C1c1ccccc1Cl` [SB-373598], the potency estimated from few doses in test [1] (setting [21]) was 1690 nM; in test [2] (setting [21]), 87.4 nM; in [3] (setting [21]) it was 312 nM; in [4] (setting [21]) it was 1350 nM; in test [5] (setting [21]), 872 nM; in test [6] (setting [21]), 694 nM. For the same compound, the potency estimated from few doses in [7] (setting [21]) is 367 nM; in [8] (setting [21]) it was 134 nM; in test [9] (setting [21]) it was 128 nM.
Turning to `Cc1ccc2c(-c3ccncc3)c(-c3ccc(F)cc3)nn2c1.Cl` [GW461484A], the potency estimated from few doses in [10] (setting [21]) is 673 nM; in test [2] (setting [21]) it was 754 nM; in test [3] (setting [21]), 755 nM; in test [5] (setting [21]), 1600 nM; in test [6] (setting [21]) it was 1840 nM; in test [8] (setting [21]), 593 nM. Further, the potency estimated from few doses in [9] (setting [21]) was 556 nM.
Regarding `Cn1ncc2c(N)ncnc21` [SKF-18267], the potency estimated from few doses in test [11] (CATDS: 5.0791005267813499E-3) was 789 nM; in [1] (compound concentrations: 100 nM and 1000 nM (sheet 'Samples'), CATDS: 3.8134095637251098E-3), 1510 nM; in test [12], 762 nM; in test [13] (compound concentrations: 100 nM and 1000 nM (sheet 'Samples'), CATDS: 5.1324512690416697E-3), 773 nM; in [10] (compound concentrations: 100 nM and 1000 nM (sheet 'Samples'), CATDS: 4.2831601683339304E-3), 1130 nM; in test [2] (compound concentrations: 100 nM and 1000 nM (sheet 'Samples'), CATDS: 6.1597951567788304E-3) it was 555 nM. In addition, the potency estimated from few doses in [3] (compound concentrations: 100 nM and 1000 nM (sheet 'Samples'), CATDS: 4.5358126876330496E-3) is 997 nM; in test [14] (compound concentrations: 100 nM and 1000 nM (sheet 'Samples'), CATDS: 3.9571355950897801E-3), 1370 nM; in test [4] (compound concentrations: 100 nM and 1000 nM (sheet 'Samples'), CATDS: 3.8405596428901902E-3), 1490 nM; in test [5] (compound concentrations: 100 nM and 1000 nM (sheet 'Samples'), CATDS: 4.3394023432843602E-3), 1100 nM; in [15] (compound concentrations: 100 nM and 1000 nM (sheet 'Samples'), CATDS: 5.3875103826164002E-3), 705 nM; in test [16] (CATDS: 4.7820751865343299E-3), 891 nM. The potency estimated from few doses is 429 nM in test [8] (compound concentrations: 100 nM and 1000 nM (sheet 'Samples'), CATDS: 7.2051481672215003E-3); 1310 nM in test [17] (compound concentrations: 100 nM and 1000 nM (sheet 'Samples'), CATDS: 4.0331507933998702E-3); 1120 nM in test [18] (compound concentrations: 100 nM and 1000 nM (sheet 'Samples'), CATDS: 4.2986396089691199E-3); 456 nM in test [9] (compound concentrations: 100 nM and 1000 nM (sheet 'Samples'), CATDS: 6.9300225951379104E-3).
`O=C1N=C(NCCc2ccc(Cl)cc2)S/C1=C\c1ccc2ncccc2c1` [RO4498479-000]: the potency estimated from few doses is 1070 nM in [1] (compound concentrations: 100 nM and 1000 nM (sheet 'Samples'), CATDS: 7.8507646745445397E-3); 277 nM in test [2] (compound concentrations: 100 nM and 1000 nM (sheet 'Samples'), CATDS: 1.41311052368837E-2); 393 nM in test [3] (compound concentrations: 100 nM and 1000 nM (sheet 'Samples'), CATDS: 1.17279601666646E-2); 960 nM in test [4] (compound concentrations: 100 nM and 1000 nM (sheet 'Samples'), CATDS: 8.1372297919538004E-3); 932 nM in test [5] (compound concentrations: 100 nM and 1000 nM (sheet 'Samples'), CATDS: 8.2148610451916008E-3); 667 nM in test [6] (compound concentrations: 100 nM and 1000 nM (sheet 'Samples'), CATDS: 9.27662971485879E-3). In addition, the potency estimated from few doses in test [7] (compound concentrations: 100 nM and 1000 nM (sheet 'Samples'), CATDS: 9.1029786610764794E-3) was 700 nM; in test [8] (compound concentrations: 100 nM and 1000 nM (sheet 'Samples'), CATDS: 1.16822109686501E-2), 396 nM; in test [9] (compound concentrations: 100 nM and 1000 nM (sheet 'Samples'), CATDS: 1.22768983688542E-2), 359 nM.
`CCn1c(-c2nonc2N)nc2c(C#CC(C)(C)O)nc(OC[C@@H](N)c3ccccc3)cc21` [GSK938890A]: the potency estimated from few doses is 36.6 nM in [7] (compound concentrations: 100 nM and 1000 nM (sheet 'Samples'), CATDS: 0.16139090072401199); 1160 nM in test [16] (CATDS: 5.36427183140821E-2).
For `Cl.NCc1ccc(-c2nc(-c3ccc(Cl)c(O)c3)c(-c3ccncc3)[nH]2)cc1` [SB-476429-A], the results for the potency estimated from few doses in test [1] (setting [21]) and in [10] (setting [21]) were 2020 nM and 1380 nM, respectively.
As to `CN(c1ccc(NC(=O)N2CCN(CCCN3CCOCC3)CC2)cc1)c1ccnc(Nc2ccc(CS(C)(=O)=O)cc2)n1.Cl` [GW830899A], the potency estimated from few doses in test [11] (CATDS: 2.5462418576412099E-2) is 867 nM; in [4] (compound concentrations: 100 nM and 1000 nM (sheet 'Samples'), CATDS: 1.9891178500976402E-2), 1550 nM.
As for `Cc1ccc(Nc2ccnc(Nc3ccc4c(c3)CS(=O)(=O)C4)n2)cc1O.Cl` [GW579362A], the potency estimated from few doses in test [17] (compound concentrations: 100 nM and 1000 nM (sheet 'Samples'), CATDS: 2.76147737346315E-2) is 1620 nM.
For the compound `CC(C)N1CCC(n2cnc(-c3ccc(F)cc3)c2-c2ccnc(N)n2)CC1` [SB-223132], the potency estimated from few doses in test [1] (setting [21]) is 1670 nM; in [13] (setting [21]), 158 nM; in test [10] (setting [21]) it was 77.8 nM; in test [2] (setting [21]) it was 735 nM; in test [3] (setting [21]), 969 nM; in [19] (setting [21]) it was 1330 nM. Moreover, the potency estimated from few doses in test [4] (setting [21]) is 1570 nM; in [6] (setting [21]) it was 1290 nM; in [8] (setting [21]) it was 964 nM; in test [9] (setting [21]), 758 nM.
`CNC(=O)c1ccccc1Nc1nc(Nc2ccc(N3CCOCC3)cc2)ncc1Cl.Cl` [GSK1576028A]: the potency estimated from few doses in test [3] (setting [21]) is 676 nM; in test [19] (setting [21]), 60.1 nM; in [14] (setting [21]), 88.4 nM; in test [6] (setting [21]), 688 nM; in test [15] (setting [21]), 2140 nM; in test [8] (setting [21]), 1280 nM. The potency estimated from few doses in test [17] (setting [21]) is 1770 nM; in test [18] (setting [21]), 1270 nM; in test [9] (setting [21]), 322 nM.
On to `Cl.Nc1c(C(=O)c2cccc(C#CCN3CCCCC3)c2)cnn1-c1ccc(F)cc1` [RO1154461-001], for which the potency estimated from few doses in [1] (compound concentrations: 100 nM and 1000 nM (sheet 'Samples'), CATDS: 1.00986377445768E-2) was 1860 nM; in test [2] (compound concentrations: 100 nM and 1000 nM (sheet 'Samples'), CATDS: 1.6105152878217399E-2), 472 nM; in test [3] (compound concentrations: 100 nM and 1000 nM (sheet 'Samples'), CATDS: 1.18075673820272E-2) it was 1060 nM; in test [6] (compound concentrations: 100 nM and 1000 nM (sheet 'Samples'), CATDS: 1.20335296051875E-2), 1000 nM; in test [8] (compound concentrations: 100 nM and 1000 nM (sheet 'Samples'), CATDS: 1.30987485498882E-2), 787 nM; in test [9] (compound concentrations: 100 nM and 1000 nM (sheet 'Samples'), CATDS: 1.4471532311659799E-2), 608 nM.
On to `CCn1c(-c2nonc2N)nc2c(C#CCN)ncc(OCCCN)c21.O=C(O)C(F)(F)F` [GSK561866B], for which the potency estimated from few doses in test [16] (CATDS: 8.7160231406383598E-2) is 858 nM.
Consider `COc1cccc2c(-c3ccncc3)c(-c3ccc(F)cc3)nn12` [GW468513X], for which the potency estimated from few doses in test [1] (compound concentrations: 100 nM and 1000 nM (sheet 'Samples'), CATDS: 4.5362878745682803E-2) was 739 nM; in test [13] (compound concentrations: 100 nM and 1000 nM (sheet 'Samples'), CATDS: 4.67055815056669E-2), 666 nM; in [10] (compound concentrations: 100 nM and 1000 nM (sheet 'Samples'), CATDS: 8.4108879944504403E-2), 140 nM; in test [19] (compound concentrations: 100 nM and 1000 nM (sheet 'Samples'), CATDS: 5.7634861461912698E-2), 346 nM; in test [14] (compound concentrations: 100 nM and 1000 nM (sheet 'Samples'), CATDS: 3.7375924419407701E-2), 1750 nM.
Consider `CCn1c(-c2nonc2N)nc2c(C#CC(C)(C)O)nc(CN3CCCC3)cc21` [GSK1000163A], for which the potency estimated from few doses in test [7] (compound concentrations: 100 nM and 1000 nM (sheet 'Samples'), CATDS: 0.25481287922850399) is 759 nM.
With `CCn1c(-c2nonc2N)nc2c(-c3ccccc3)ncc(OCCCN)c21.CCn1c(-c2nonc2N)nc2c(-c3ccccc3)ncc(OCCCN)c21.O=C(O)C(F)(F)F.O=C(O)C(F)(F)F` [GSK260205A], the potency estimated from few doses is 59 nM in [1] (compound concentrations: 100 nM and 1000 nM (sheet 'Samples'), CATDS: 0.117322615111941); 706 nM in [10] (compound concentrations: 100 nM and 1000 nM (sheet 'Samples'), CATDS: 3.6163147578600598E-2); 950 nM in test [20].
Consider `CCn1c(-c2nonc2N)nc2c(C#CC(C)(C)O)nc(OCCN)cc21.CCn1c(-c2nonc2N)nc2c(C#CC(C)(C)O)nc(OCCN)cc21.Cl.Cl` [GSK902056A], for which the potency estimated from few doses in [7] (setting [21]) was 176 nM.
